# A selection: hits, their analogues and other compounds. The true share with any hit is near 2.9%.
# Peg3 prom inh: inhibitors of Peg3 promoter; HeLa PEG-Prom luciferase reporter, luminescence, overnight; inhibition, % at 20 µM; 1.7% of 360,000 active; AID 588405;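 active means inhibition of at least 50% at 20 µM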
# Shn3 inh set2: inhibitors of Schnurri-3 3'UTR reporter in osteoblasts; Clone20 osteoblast Shn3 3'UTR firefly luciferase, 24 h; inhibition, % at 12.5 µM; 0.52% of 360,000 active; AID 588674;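 active means mean inhibition of at least 75% with every replicate also reaching 75%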;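 further: 0% = median of neutral control wells and 100% = pilot-screen positive control compound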
# CF NFkB inh: inhibitors of cystic fibrosis induced NF-kB. 0.86% of 360,000 active. KKLEB NF-kB-GFP reporter, PAF-induced, GFP fluorescence overnight. AID 588850. inhibition, % at 5 µM;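 active means at least 50% inhibition at 5 µM, scaled per plate between neutral and stimulator controls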;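 further: PAF is a Pseudomonas aeruginosa culture filtrate used as stimulus; plate controls were PAF-stimulated DMSO wells for no effect and unstimulated DMSO wells for full effect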
# LMP1 NFkB inh: inhibitors of Epstein-Barr LMP1-induced NF-kappaB reporter. LMP1-induced NF-kappaB luciferase reporter cells, luminescence. inhibition, % at 12.5 µM. 0.69% of 350,000 active. AID 504558; in the data active means inhibition above about 41%;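 further: 0% = neutral control wells and 100% = reference inhibitor control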
# KKLEB tox: reduces viability of KKLEB cystic fibrosis airway cells; AID 602141; KKLEB CF airway cells viability, ATPlite luminescence, overnight; stronger effect = lower value; cells stimulated with P. aeruginosa culture filtrate; activity change (cytotoxicity), % at 5 µM; 0.36% of 360,000 active;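 active means corrected activity change at or below -50% at 5 µM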
# TRPM1 prom inh: MITF TRPM1 promoter inhibition in SK-MEL-5 cells. SK-MEL-5 TRPM1 promoter luciferase, 24 h. inhibition, % at 12.5 µM. 0.83% of 330,000 active;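 active means mean inhibition across replicates of 60% or more, whatever share of single replicates reaches that level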
# CF NFkB inh conf: confirmation of cystic fibrosis induced NF-kB inhibitors; 64% of 1,300 active; KKLEB CF airway cells, PAF-induced NF-kB-GFP fluorescence, overnight; shares compounds with CF NFkB inh; inhibition, % at 5 µM; in the data active means inhibition above about 40%;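 further: stimulus PAF is a Pseudomonas aeruginosa filtrate and not platelet activating factor; plate controls were DMSO wells with stimulus for no effect and unstimulated DMSO wells for full effect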
# * hit, by the source's call; / = no result given.
SMILES,Peg3 prom inh,Shn3 inh set2,CF NFkB inh,LMP1 NFkB inh,KKLEB tox,TRPM1 prom inh,CF NFkB inh conf
COC(=O)N1C(=O)[C@@](c2ccccc2)(C2CCCC2)N1C(=O)OC,50*,-3,67*,0,-16,30,46*
COC(=O)c1sc(NC(=O)c2cc(-c3ccccc3)nc3ccccc23)c(C#N)c1C,35,79,34,19,-33,46,/
COc1ccc2c(c1OC)C(=O)N1c3ccccc3C(=O)N(c3ccccc3)C21 (centres undefined),44,21,68*,0,-4,-6,97*
CC(=O)NC(c1ccco1)c1cc(Cl)c2cccnc2c1O (centres undefined),49,51,7,/,13,/,/
CCOc1ccc2nc(SCC(=O)c3ccc(O)cc3O)sc2c1,-72,-2,58*,-1,0,-25,45*
C[C@H]1CCC[C@]2(C)C[C@H]3OC(=O)C(CN4CCCCCC4)[C@H]3C=C12 (some centres undefined),6,-93,74*,2,-22,78*,40
NN=C1c2ccccc2-c2ccc(N)cc21,-14,-17,-8,-10,0,-18,/
O=C(Nc1ccc(NC(=O)c2ccccn2)cc1)C(=O)Nc1ccc2c(c1)OCCO2,-16,-16,55*,-10,-47,-9,11
CCCCCCCCCCCC(=O)c1c(O)cccc1O,26,2,71*,-1,-12,3,41*
CCOc1ccccc1C(=O)NCC(=O)N1CCN(Cc2ccc3c(c2)OCO3)CC1,0,17,74*,12,-14,-22,31
O=C(CCCN1C(=O)/C(=C/c2ccccc2Cl)SC1=S)NNC(=O)c1ccccc1,34,10,14,23,-8,8,/
O=C(c1ccco1)N(CCC(c1ccccc1)c1ccco1)Cc1ccc(F)cc1 (centres undefined),27,-10,23,6,-24,1,/
COc1ccccc1N1CCN(C(=O)c2ccc3c(Cl)c4c(nc3c2)CCCC4)CC1,27,-10,53*,0,-12,/,-95
Cc1[nH]nc2c1-c1nc3ccccc3nc1C(C)(C)C2,22,89*,51*,-32,-14,41,54*
Cc1[nH]c2ccccc2c1/C=N/n1cnnc1,-3,2,9,-13,-7,7,/
O=C(Nc1cccc2[nH]ncc12)c1ccc(F)cc1,-106,-21,79*,38,0,-89,93*
COc1ccc(-c2ccc(F)cc2)cc1[C@H]1[C@H]2C=CC[C@@H](C)[C@@H]2C(=O)N1Cc1ccccc1,16,22,75*,-2,-2,-12,35
O=[N+]([O-])c1cc(S(=O)(=O)N2CCCC2)ccc1OCCOc1ccccc1,14,-37,50*,-3,-22,-3,15
CCCCNC(=S)N(C)/N=C/c1ccc(OCC(=O)Nc2ccc(OC)cc2)c(OC)c1,41,33,54*,8,8,2,36
C#CCN(C[C@@H]1[C@@H](OC(=O)NCc2ccc(OC)c(OC)c2)[C@@H](OC(=O)NCc2ccc(OC)c(OC)c2)Cn2c(=O)ccc(=O)n21)S(=O)(=O)c1ccc(C)cc1,24,3,43,-4,-19,/,/
COc1ccc(CCNC(=O)Cc2ccccc2)cc1OC,5,0,-6,3,2,-7,/
C[C@@H](NS(=O)(=O)c1cc(Cl)ccc1F)[C@H](O)c1ccccc1,5,7,-2,-3,20,12,/
C=CC[C@@H](CC(=O)N(CCO)Cc1ccccc1)C(=O)NC[C@@H](OC(=O)[C@@H](CC=C)Cc1ccc(F)cc1)c1ccccc1,29,9,-18,2,-6,10,/
COc1ccc2[nH]c3c(=O)n(CCCCC(=O)NCCN4CCCC4)c(=S)[nH]c3c2c1,10,-24,-7,-6,-6,-1,/
O=C1CC=Nc2ccc([N+](=O)[O-])cc21,-3,28,-45,-2,5,/,/

# Assay outcomes deposited in PubChem BioAssay by several laboratories.
